From publication PMC5700166
Positions count from the first letter of the chain named.

Key:
Experiment in all cases: protein-binding microarray (PBM); PBM: ~300 nM protein, 6 mM HEPES pH 7.8, 80 mM KCl, 0.5 mM EDTA, 0.5 mM EGTA, 6% glycerol, 35 ng/ul poly-dIdC, 1% milk, 1 h, room temperature; Ap Aiptasia and Nv Nematostella (sea anemones) / Co Capsaspora / Aq Amphimedon (sponge) / Dm Drosophila / Hu human; RHD is the Rel homology domain; high values mean tight binding
Settings in all cases: dsDNA, one strand shown
GST-Ap-NF-kB RHD = target: T1, GST-Ap-NF-kB RHD (Exaiptasia pallida (Aiptasia), UniProt A0A913YAJ5 2-422)
T1 sequence: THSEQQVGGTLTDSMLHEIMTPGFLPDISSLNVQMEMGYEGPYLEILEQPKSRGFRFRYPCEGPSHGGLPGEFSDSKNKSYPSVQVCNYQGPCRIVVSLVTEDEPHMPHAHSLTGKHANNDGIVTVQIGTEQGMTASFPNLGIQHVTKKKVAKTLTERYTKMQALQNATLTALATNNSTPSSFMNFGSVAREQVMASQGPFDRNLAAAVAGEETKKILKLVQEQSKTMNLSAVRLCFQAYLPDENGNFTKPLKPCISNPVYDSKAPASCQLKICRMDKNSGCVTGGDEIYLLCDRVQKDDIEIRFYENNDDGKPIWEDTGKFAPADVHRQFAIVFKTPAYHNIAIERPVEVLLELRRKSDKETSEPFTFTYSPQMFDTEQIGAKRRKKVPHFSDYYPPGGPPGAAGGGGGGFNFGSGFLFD

[1] = target: T2, GST-Nv-NF-kB (Cys allele) (Nematostella vectensis, UniProt E5G601 2-411)
T2 sequence: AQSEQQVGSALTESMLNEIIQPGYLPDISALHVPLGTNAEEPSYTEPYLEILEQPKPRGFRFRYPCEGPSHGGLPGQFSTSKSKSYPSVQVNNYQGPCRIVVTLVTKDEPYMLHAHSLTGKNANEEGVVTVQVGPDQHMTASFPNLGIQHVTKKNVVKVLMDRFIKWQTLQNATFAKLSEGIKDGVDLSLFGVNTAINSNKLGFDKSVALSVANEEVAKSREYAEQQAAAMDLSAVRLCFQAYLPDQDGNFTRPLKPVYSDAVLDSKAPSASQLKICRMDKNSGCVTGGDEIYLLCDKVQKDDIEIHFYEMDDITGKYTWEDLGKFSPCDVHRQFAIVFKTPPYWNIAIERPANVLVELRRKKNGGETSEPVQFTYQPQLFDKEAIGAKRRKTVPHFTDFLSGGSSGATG

[2] = target: T3, GST-Nv-NF-kB (Ser allele) (Nematostella vectensis, UniProt A7UNT2 2-411)
T3 sequence: T2 sequence with Q21R, C66S, S207N, E215Q, V217A, E225K, A268E, D399E

GST-Co-NF-kB = target: T4, GST-Co-NF-kB (Capsaspora owczarzaki, UniProt F1ARL5 200-546)
T4 sequence: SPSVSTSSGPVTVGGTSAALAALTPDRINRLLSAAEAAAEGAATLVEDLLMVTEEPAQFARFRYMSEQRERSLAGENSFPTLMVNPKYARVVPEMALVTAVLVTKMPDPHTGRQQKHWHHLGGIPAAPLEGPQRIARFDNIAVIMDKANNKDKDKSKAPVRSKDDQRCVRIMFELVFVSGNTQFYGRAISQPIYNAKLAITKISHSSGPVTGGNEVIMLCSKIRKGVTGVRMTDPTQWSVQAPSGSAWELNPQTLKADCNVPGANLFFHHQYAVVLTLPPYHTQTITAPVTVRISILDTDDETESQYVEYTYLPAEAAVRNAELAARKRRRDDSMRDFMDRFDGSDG

GST-Dm-Relish = target: T5, GST-Dm-Relish (Drosophila melanogaster, UniProt Q94527 99-473)
T5 sequence: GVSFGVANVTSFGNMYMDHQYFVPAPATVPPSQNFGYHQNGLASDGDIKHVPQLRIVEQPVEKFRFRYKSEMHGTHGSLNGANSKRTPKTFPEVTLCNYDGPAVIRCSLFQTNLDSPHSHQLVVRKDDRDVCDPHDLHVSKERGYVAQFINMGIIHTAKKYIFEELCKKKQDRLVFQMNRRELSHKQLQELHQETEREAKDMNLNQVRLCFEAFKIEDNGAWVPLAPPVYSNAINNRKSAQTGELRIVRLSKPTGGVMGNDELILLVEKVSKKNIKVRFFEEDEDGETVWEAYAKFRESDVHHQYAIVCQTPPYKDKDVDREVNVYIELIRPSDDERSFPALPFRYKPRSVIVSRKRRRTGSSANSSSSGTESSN

GST-Aq-NF-kB = target: T6, GST-Aq-NF-kB (Amphimedon queenslandica, UniProt A9Y5G7 2-389)
T6 sequence: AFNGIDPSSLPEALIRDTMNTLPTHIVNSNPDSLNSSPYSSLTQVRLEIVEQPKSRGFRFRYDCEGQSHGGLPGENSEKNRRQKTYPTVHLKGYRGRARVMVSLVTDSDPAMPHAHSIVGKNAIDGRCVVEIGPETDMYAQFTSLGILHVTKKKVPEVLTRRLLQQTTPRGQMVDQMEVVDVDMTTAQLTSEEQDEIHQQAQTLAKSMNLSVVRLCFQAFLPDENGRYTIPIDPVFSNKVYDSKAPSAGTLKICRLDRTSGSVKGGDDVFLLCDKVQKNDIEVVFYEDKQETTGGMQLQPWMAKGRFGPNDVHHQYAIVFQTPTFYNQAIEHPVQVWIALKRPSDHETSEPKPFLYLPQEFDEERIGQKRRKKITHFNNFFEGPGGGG

| Sequence | binding signal (GST-Ap-NF-kB RHD) [z-score] | binding signal [1] [z-score] | binding signal [2] [z-score] | binding signal (GST-Co-NF-kB) [z-score] | binding signal (GST-Dm-Relish) [z-score] | binding signal (GST-Aq-NF-kB) [z-score] |
| --- | --- | --- | --- | --- | --- | --- |
| CCGATTAACATCATTAGGGAAAATGATGTTAATCGGGTCTTGATTCGCTTGACGCTGCTG | 3.51 | 6.08 | 7.94 | 2.21 | 1.55 | 4.53 |
| CCGATTAACATCAGGGAAAAACCTGATGTTAATCGGGTCTTGATTCGCTTGACGCTGCTG | 5.74 | 7.26 | 7.89 | 3.82 | 8.13 | 9.06 |
| CCGATTAACATCAGTATTCCCCATGATGTTAATCGGGTCTTGATTCGCTTGACGCTGCTG | 6.37 | 7.73 | 6.79 | 7.15 | 4.54 | 5.32 |
| CCGATTAACATCACCATTTTCCCTGATGTTAATCGGGTCTTGATTCGCTTGACGCTGCTG | 3.46 | 4.65 | 7.17 | 3.65 | 1.32 | 3.42 |
| CCGATTAACATCAAAGGGAATTCTGATGTTAATCGGGTCTTGATTCGCTTGACGCTGCTG | 4.72 | 7.1 | 6.91 | 2.97 | 4.04 | 5.65 |
| CCGATTAACATCAACCCCCCCCTTGATGTTAATCGGGTCTTGATTCGCTTGACGCTGCTG | 4.76 | 4 | 3.93 | 5.09 | 4.91 | 4.47 |
| CCGATTAACATCAGGGAGACCCCTGATGTTAATCGGGTCTTGATTCGCTTGACGCTGCTG | 6.28 | 3.82 | 1.04 | 2.28 | 6.09 | 6.87 |
| CCGATTAACATCAATTTATCCCCTGATGTTAATCGGGTCTTGATTCGCTTGACGCTGCTG | 5.26 | 5.83 | 7.39 | 7.11 | 3.35 | 3.84 |
| CCGATTAACATCAAAGTTTTCCCTGATGTTAATCGGGTCTTGATTCGCTTGACGCTGCTG | 4.37 | 6.15 | 7.61 | 6.07 | 2.47 | 4.93 |
| CCGATTAACATCAAGGGAAAAAATGATGTTAATCGGGTCTTGATTCGCTTGACGCTGCTG | 3.77 | 5.84 | 7.2 | 5.23 | 1.86 | 4.83 |
| CCGATTAACATCACGTTTTTCCCTGATGTTAATCGGGTCTTGATTCGCTTGACGCTGCTG | 3.81 | 4.59 | 6.7 | 5.98 | 4.58 | 4.26 |
| CCGATTAACATCAGGCGTTTCCCTGATGTTAATCGGGTCTTGATTCGCTTGACGCTGCTG | 2.18 | 3.27 | 2.59 | 1.83 | 1.54 | 4.39 |
